# Hit rate of the full screen: of about 48,000 compounds, about 13,000 (27%) showed an effect of 50% or more. This is one part of the list.
# Tested on: Wolbachia pipientis
# Experiment: Anti-Wolbachia Cell-Based Screen
# Assay type: functional
# Design: scale not given: in the data most compounds retested in dose-response had high values
# Settings: 5 µM
row,SMILES,Percent Effect [%]
1,CNC(=O)[C@H]1C[C@@H]2CN(C(=O)c3occc3C)C[C@@H]2N1S(C)(=O)=O,100.3
2,COc1ccc(N2CCC(N(C)C(=O)C(C)SC)CC2)cc1 (centres undefined),1.657
3,COc1ccc(C2SC(C)=Nc3c2c(=O)[nH]n3C2CCCCC2)cc1O (centres undefined),9.619
4,Cc1cnn(CC2CCCN2Cc2cc(=O)n3c(C)csc3n2)c1 (centres undefined),1.323
5,Cn1ccc(C(=O)Nc2cccc(-c3ccc4c(c3)CCO4)n2)cc1=O,-14.88
6,Cc1nc2n(n1)CC(Nc1cc(C(F)(F)F)nc3ncnn13)CC2 (centres undefined),10.68
7,NC(=O)CCC1CCCN(c2ccnc3cc(F)ccc23)C1 (centres undefined),94.8
8,CNC(=O)C1(c2cnccn2)CCCN1C(=O)c1ccccc1 (centres undefined),95.42
9,O=c1[nH]c(N2CCCCC2)nc2c1CCN(Cc1cccnc1)C2,95.47
10,Cc1nc(-c2ccccc2)n(CC(=O)NC(C)C2CC2)n1 (centres undefined),-16.22
11,NC(=O)CSc1nnc2[nH]c(=O)c3c(n12)CCCC3,2.529
12,Cn1cc(Cl)c(CN2CCCC(Cn3cc(CO)nn3)C2)n1 (centres undefined),-2.88
13,CCS(=O)(=O)N1CCC(c2nnc(CN3CCCC3)n2C2CC2)CC1,-2.411
14,CC1c2ncc(CN3CCN(C)CC3)n2CCN1Cc1ccc(F)cc1.O=C(O)C(F)(F)F.O=C(O)C(F)(F)F.O=C(O)C(F)(F)F (centres undefined),94.11
15,Cc1cc(Cc2ccc(F)cc2)cc(C2CCCNC2)n1 (centres undefined),73.78
16,CSC(C)C(=O)NCc1ccc(-n2cncn2)nc1 (centres undefined),-9.599
17,Cc1occc1C(=O)N1CCc2ncnc(-c3cnn(C)c3)c2CC1,2.959
18,Cn1ncc(C(=O)O)c1C(=O)Nc1nc2ccccc2s1,107.6
19,CCN(CCC(=O)OC)C(=O)c1cc(F)cc2[nH]cnc12,-3.962
20,Cc1ccsc1C(=O)N1CCCC(c2[nH]ncc2S(C)(=O)=O)C1 (centres undefined),116.3
21,CN(CCc1ccccn1)C(=O)Nc1cccnc1N1CCCC1,-10.3
22,Cc1ccc(C(=O)NC2CCCN(CC(N)=O)C2)c(=O)[nH]1 (centres undefined),108.8
23,Cc1ccc(N2CCC3(CN(Cc4cccs4)CCC3(F)F)C2)nn1.O=C(O)C(F)(F)F (centres undefined),80.15
24,O=C1OC2(CCN(CC3CCCO3)CC2)CN1CCc1ccccc1 (centres undefined),4.853

row,SMILES,Percent Effect [%]
1,Cc1nc(CN2C(=O)C[C@H]3[C@H]2CCN3CC2CCOC2)cs1.O=C(O)C(F)(F)F (some centres undefined),100.2
2,CN(C)c1ccc(C(=O)N2C[C@@H](CN3CCCCC3)[C@@H](CO)C2)cc1,-5.628
3,CCNC(=O)c1ccnc(CC2COc3c(cccc3OC)C2)c1 (centres undefined),109.1
4,CN(C)CCOCc1nnc2n1CCN(CC1CC1)CC2.O=C(O)C(F)(F)F.O=C(O)C(F)(F)F,103.3
5,CCn1ccnc1CN1CCN(Cc2ccc(C#N)cc2)CC1,-17.04
6,CCCc1cc(=O)[nH]c2nnc(SCC(=O)NCCc3ccccc3)n12,12.93
7,Cc1ccccc1CN1CCN(C(C)c2nc(C3CC3)no2)CC1 (centres undefined),114.1
8,Cc1cccc(N(CCC(N)=O)C(=O)c2cnccn2)c1,-11.19
9,COc1ccc(C)cc1C(=O)N1CCCC(n2cncn2)C1 (centres undefined),125.6
10,Cn1c(C(F)(F)F)nn(CCNC(=O)CCc2ccccc2)c1=O,8.562
11,O=C(O)C(F)(F)F.O=C(c1ccncc1F)N1Cc2nc(COCC3CC3)oc2C1,11.83
12,CCc1cc(C)nc(N2CCN(C(C)c3nc(C)no3)CC2)n1 (centres undefined),7.355
13,CNC(=O)C1CN(C(C)C)CCN1c1nc(C)cc(C)n1 (centres undefined),92.65
14,CC(C)Oc1cccc(CN2CCC(C(C)N3CCOCC3)CC2)c1 (centres undefined),8.799
15,CC(C)S(=O)(=O)NCC1CCCN(C(=O)c2ccc3c(c2)OCCO3)C1 (centres undefined),-10.13
16,CCOc1ccc(N(CCC#N)C(=O)c2ccnc(SC)c2)cc1,9.969
17,O=C(Nc1cc(-c2ccncc2)no1)C1CC1,-3.278
18,CCC1CN(CCCO)c2ccccc2O1 (centres undefined),49.62
19,CCn1nnc2c1C(COCCN(C)C)CN(c1nncs1)C2 (centres undefined),-7.006
20,COc1ccc(Cl)cc1CS(=O)(=O)Cc1nc(C2CC2)no1,17.46
21,Nc1nccc(C2CCCN(CC3CC3)C2)n1 (centres undefined),142.8
22,CC1(C)CNC(=O)c2nc(CCCN3CCCC3)[nH]c2C1,-5.112
23,O=C([C@@H]1COC[C@H]2CN(C3CCCCC3)C[C@H]21)N1CCOCC1,-4.013
24,COc1ccc(CC(=O)N2CC[C@@]3(O)CCNC[C@H]3C2)c(OC)c1,-12.62

row,SMILES,Percent Effect [%]
1,O=C(c1ccsc1)N1CC[C@H]2C[C@@H](c3nnc(C4CC4)o3)O[C@@H]2C1,4.587
2,O=C(NCCC(O)c1ccoc1)Nc1cccs1 (centres undefined),118.3
3,CC(C)(O)c1cc(CC2(NCc3ccco3)COC2)no1,-7.158
4,Cc1cc(CNCC2(O)CCCN(CCCc3ccccc3)C2=O)n[nH]1 (centres undefined),11
5,COCC1CN(c2ncccn2)Cc2cnn(CC3CC3)c21 (centres undefined),112.4
6,CC(C)N(Cc1cnn(C)c1)CC1CCCN(S(C)(=O)=O)C1 (centres undefined),7.104
7,COCCc1nc(CSc2ccncc2)n(C)n1,-10.21
8,COC(C)C(=O)N(CC(N)=O)Cc1cccc(Oc2ccccc2)c1 (centres undefined),2.959
9,Cc1cc(NC(=O)NCCc2ccc(S(N)(=O)=O)cc2)n(C)n1,-16.74
10,COCCC(C)NCc1ccccc1-n1ccnc1 (centres undefined),-12.2
11,CCn1nc(C)cc1C(=O)NCc1cccnc1N(C)C,-6.394
12,CC(C)(C)c1ncc(C(=O)NCCn2ccnc2)s1,-7.496
13,Cc1ncsc1CCN(C)C(=O)CN1CCCCC1=O,17.08
14,c1ccc2cc(OCCN3CCOC(Cn4cncn4)C3)ccc2c1 (centres undefined),0.3629
15,CCCc1nnc(N2CCC(N3CCCC3)CC2)o1,13.58
16,CCN(CC)C(=O)[C@@H]1C[C@@H](n2cc(-c3ccccn3)nn2)CN1,-7.154
17,O=C(O)C(F)(F)F.O=C(O)c1c(NC2CCC2)ncc2c1CCN(C1CCOC1)C2 (centres undefined),-12.61
18,CC(C)c1nc(CN(C)C(=O)c2ccccc2C2CCNC2)cs1 (centres undefined),31.56
19,N#CCCN(Cc1ccco1)C(=O)CCCNC(=O)c1ccccc1,3.869
20,CN1CCC(N(C)C[C@H]2CC[C@@H](Cc3ccc4c(cnn4C)c3)O2)CC1,-7.23
21,COCCCOc1ccc(C(=O)N(Cc2cnn(C)c2)C(C)C)cn1,5.983
22,O=C(O)C(F)(F)F.O=S(=O)(c1cccs1)N1Cc2nc(CN3CCCC3)oc2C1,87.16
23,CCc1ncc2c(n1)CN(Cc1nc(-c3ccsc3)oc1C)CC2,1.537
24,CCc1nc2n(n1)CC(NCc1cnc(-c3ccccc3)nc1)CC2 (centres undefined),109.3

row,SMILES,Percent Effect [%]
1,CCC(c1nc(C(C)C)nn1-c1ccccn1)n1cccn1 (centres undefined),8.011
2,Cc1nc(C)n(CC2CCCN(CC(=O)Nc3nncs3)C2)n1 (centres undefined),-5.341
3,O=C(NCc1ccc(-n2cncn2)nc1)c1cc(Cl)ccn1,100.5
4,CN(Cc1ccco1)[C@@H]1CN(CC2CCOCC2)[C@@H]2CCCO[C@H]12.O=C(O)C(F)(F)F.O=C(O)C(F)(F)F,6.763
5,O=C(Nc1cccnc1-n1cncn1)N(C1CCCC1)C1CC1,-11.98
6,CN(C)C(C(=O)N1Cc2ccccc2C1)c1ccccc1F (centres undefined),-6.272
7,COCCO[C@@H]1CCN(C(=O)c2ccc(C)o2)[C@@H]1Cc1cnn(C)c1,-2.237
8,c1ccc(CCCn2cc(-c3nc(CN4CCOCC4)no3)nn2)cc1,-30.42
9,Cc1noc(C(C)C)c1C(=O)N1CCCN(Cc2cscn2)CC1,0.5158
10,CCn1cc2c(n1)C(COCC1CC1)CN(C(=O)c1cnoc1C)C2 (centres undefined),-6.391
11,OCCNc1nccc(-c2c[nH]nc2-c2ccncc2)n1,131
12,COCC1CN(C(=O)Cc2cccs2)Cc2c1cnn2C (centres undefined),-7.933
13,Cc1ccc(S(=O)(=O)Cc2noc([C@@H]3C[C@@H](O)CN3C)n2)cc1,-3.09
14,CC(=O)NCCNc1nccc(CCC(F)(F)F)n1,-2.049
15,CCCN(CC1CC1)C(=O)CN1CCCC1c1cnn(C)c1 (centres undefined),-10.58
16,CN(C)S(=O)(=O)N1C[C@@H]2CC[C@H](C1)N(Cc1cccc(C#N)c1)C2,-14.1
17,Cc1ccc(CNC[C@H]2Cn3cc(-c4ccccc4)nc3CO2)cc1,-14.25
18,CNC(=O)c1csc(-c2cccnc2)n1,130
19,CCCn1ccnc1-c1nccn1CCN(C)C,-8.104
20,Cc1csc([C@@H]2C[C@H]3CN(c4ncc(F)cn4)C[C@H]3O2)n1.O=C(O)C(F)(F)F,98.65
21,COC1COC2(CCN(C(=O)c3cscn3)CC2)C1 (centres undefined),-7.766
22,CC(=O)N1CCCC1c1nnc2n1CCCCC2 (centres undefined),5.226

# Source: ChEMBL document CHEMBL3988442, “University of Dundee, Small-Polar-MMV Screening Library” (2021)
